This note sets out measurements from PubChem BioAssay (NCI).

This is part of a sample that, as a whole, favours compounds with a hit. Of some 83,000 tested, about 20% had one in any assay.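 Testing used 96-well plates and a 48-hour single-concentration exposure. Example: -40 means 40% of the starting cells died.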 A number with no mark means an inactive call. Active and inactive are the calls of the source. Rule for the calls: active = growth percent below 10; inactive = the rest.

Some test systems named below: NCI-H23 lung; NCI-H226 lung; NCI-H322M lung; HOP-62 NSCLC; HOP-92 NSCLC; NCI-H522 lung; A549/ATCC NSCLC; 786-0 renal; COLO 205 colon; DU-145 prostate; K-562 leukemia; MALME-3M melanoma; MDA-MB-231 breast; RXF 393 renal; SF-268 CNS; SF-295 CNS; SF-539 CNS; UACC-257 melanoma; M14 melanoma; NCI-H460 lung.
Assay in all cases: NCI-60 one-dose screen, 48 h (100 = growth as untreated, 0 = no growth, -100 = all killed)
Conditions in all cases: 10 µM unless noted

In the case of `CN(C)c1ccnc(NCCCSC(c2ccccc2)(c2ccccc2)c2ccccc2)c1`, the growth is 62.7% in the assay on NCI-H23 lung; 53% with NCI-H226 lung; 61.5% in the assay with NCI-H322M lung; 74.3% in the assay with HOP-62 NSCLC; -2.94% (active) with HOP-92 NSCLC; 41.1% in the assay on NCI-H522 lung. Besides, the growth with A549/ATCC NSCLC was 48.4%; in the assay on 786-0 renal it was 8.23% (active); in the assay on COLO 205 colon, -74.6% (active); with DU-145 prostate, 46.2%; in the assay with K-562 leukemia, -36.6% (active); in the assay on MALME-3M melanoma, -94.6% (active). In addition, the growth is 31% with MDA-MB-231 breast; 6.09% (active) in the assay with RXF 393 renal; 78.8% in the assay with SF-268 CNS; 17% in the assay on SF-295 CNS; 41.6% in the assay with SF-539 CNS; -26.9% (active) in the assay on UACC-257 melanoma. The growth in the assay on M14 melanoma was -70.8% (active).

As for `CCCCn1c(O)c(N=Nc2nc(-c3cc4ccccc4oc3=O)cs2)c2cc(Br)ccc21`, the growth in the assay on NCI-H23 lung was 98.3%; in the assay with NCI-H226 lung it was 99.2%; with NCI-H322M lung, 102%; in the assay on HOP-62 NSCLC, 110%; with NCI-H460 lung, 114%; in the assay on NCI-H522 lung it was 101%. Also, the growth in the assay with A549/ATCC NSCLC was 97.8%; in the assay with 786-0 renal, 106%; with COLO 205 colon it was 140%; in the assay on DU-145 prostate it was 108%; in the assay on K-562 leukemia it was 105%; in the assay on MALME-3M melanoma, 105%. Moreover, the growth was 106% with MDA-MB-231 breast; 97% in the assay with SF-268 CNS; 105% in the assay on SF-295 CNS; 103% in the assay on SF-539 CNS; 103% with UACC-257 melanoma; 112% with M14 melanoma.

Consider `CN(C)c1nc(NCCNS(=O)(=O)c2ccc(C(=O)/C=C/c3ccc(Cl)cc3)cc2)nc(Nc2ccc(F)cc2)n1`, for which the growth in the assay on NCI-H23 lung is -38.6% (active); in the assay on NCI-H226 lung, -53.3% (active); in the assay with NCI-H322M lung, 6.91% (active); in the assay with HOP-62 NSCLC, 15.4%; with NCI-H522 lung, -87.4% (active); with A549/ATCC NSCLC, -23.5% (active). Moreover, the growth was -86% (active) in the assay with 786-0 renal; -82.9% (active) in the assay on COLO 205 colon; -23.1% (active) in the assay with DU-145 prostate; 1.01% (active) in the assay on K-562 leukemia; -46.6% (active) in the assay on MALME-3M melanoma; -61.4% (active) in the assay on MDA-MB-231 breast. Further, the growth in the assay on RXF 393 renal was -81.3% (active); in the assay on SF-268 CNS it was 3.35% (active); in the assay with SF-295 CNS, -26.6% (active); with SF-539 CNS, -98% (active); in the assay on UACC-257 melanoma, -4.45% (active); with M14 melanoma, -65.8% (active).

As for `C#CCOc1ccc(/C=N/Nc2nc(-c3ccc(F)cc3)cs2)cc1OC`, the growth in the assay on NCI-H226 lung was 54.1%; in the assay with NCI-H322M lung it was 83.1%; with HOP-62 NSCLC, 86.9%; with NCI-H460 lung, 77.4%; with HOP-92 NSCLC, 34.2%; with NCI-H522 lung, 46.9%. For the same molecule, the growth was 72.9% in the assay with A549/ATCC NSCLC; 84.4% with 786-0 renal; 68.9% in the assay on COLO 205 colon; 89% with DU-145 prostate; 25% in the assay with K-562 leukemia; 86.3% in the assay with MALME-3M melanoma. Moreover, the growth was 73.5% in the assay on MDA-MB-231 breast; 24% in the assay with RXF 393 renal; 84.8% in the assay on SF-268 CNS; 79.2% with SF-295 CNS; 70.6% with SF-539 CNS; 63.7% in the assay with UACC-257 melanoma. For the same molecule, the growth in the assay with M14 melanoma is 61.3%.

Consider `COc1ccc(/C=C/c2nc3ccccc3n3c(-c4ccc(Cl)cc4)nnc23)cc1`, for which the growth in the assay on NCI-H226 lung is 95%; in the assay with NCI-H322M lung it was 104%; in the assay with HOP-62 NSCLC, 96.8%; with NCI-H460 lung, 88.6%; with HOP-92 NSCLC it was 69.5%; with NCI-H522 lung it was 64.2%. Further, the growth was 90.4% with A549/ATCC NSCLC; 88.8% with 786-0 renal; 92.4% in the assay with COLO 205 colon; 98.5% in the assay with DU-145 prostate; 72.4% in the assay with K-562 leukemia; 104% with MALME-3M melanoma. Moreover, the growth is 91.7% in the assay with MDA-MB-231 breast; 100% in the assay on RXF 393 renal; 79.4% in the assay on SF-268 CNS; 123% with SF-295 CNS; 90.8% in the assay with SF-539 CNS; 102% with UACC-257 melanoma. Moreover, the growth in the assay on M14 melanoma is 102%.

For `COC(OC)C1=C(C)OC(N)=C(C#N)C12C(=O)Nc1ccccc12` (stereo not given), the growth was 90.2% with NCI-H226 lung; 98.3% with NCI-H322M lung; 111% in the assay with HOP-62 NSCLC; 97.2% in the assay with NCI-H460 lung; 118% in the assay on HOP-92 NSCLC; 6.48% (active) with NCI-H522 lung. Moreover, the growth in the assay on A549/ATCC NSCLC is 114%; in the assay on 786-0 renal, 113%; with COLO 205 colon, 102%; in the assay with DU-145 prostate, 105%; in the assay on K-562 leukemia, 82%; with MALME-3M melanoma, 87.2%. In addition, the growth was 102% in the assay with MDA-MB-231 breast; 109% in the assay on RXF 393 renal; 104% with SF-268 CNS; 138% with SF-295 CNS; 100% with SF-539 CNS; 100% in the assay with UACC-257 melanoma. In the assay on M14 melanoma, the growth was 94.9%.

`CC(=O)OCC1OC(OC2C(COC(C)=O)OC(n3cc(COc4ccc5ccc(=O)oc5c4)nn3)C(OC(C)=O)C2OC(C)=O)C(OC(C)=O)C(OC(C)=O)C1OC(C)=O` (stereo not given): the growth is 101% with NCI-H226 lung; 103% in the assay on NCI-H322M lung; 103% in the assay on HOP-62 NSCLC; 108% in the assay with NCI-H460 lung; 94.4% in the assay with HOP-92 NSCLC; 71.3% with NCI-H522 lung. For the same molecule, the growth in the assay on A549/ATCC NSCLC was 112%; with 786-0 renal, 96.4%; in the assay with COLO 205 colon it was 116%; in the assay on DU-145 prostate it was 108%; in the assay on K-562 leukemia, 92.1%; in the assay with MALME-3M melanoma, 101%. The growth in the assay on MDA-MB-231 breast is 101%; in the assay on RXF 393 renal it was 90.5%; in the assay with SF-268 CNS it was 91.8%; in the assay with SF-295 CNS it was 113%; with SF-539 CNS it was 100%; in the assay on UACC-257 melanoma it was 112%. The growth with M14 melanoma was 107%.

As for `COc1ccc(NC(=O)[C@@H](N)Cc2ccccc2)cc1C(=O)Nc1cccc(C2CC(=O)c3c(cc(OC)c(OC)c3OC)O2)c1` (stereo not given in full), the growth was 69.8% in the assay with NCI-H226 lung; 79.3% in the assay on NCI-H322M lung; 86.8% in the assay on HOP-62 NSCLC; 54.7% with NCI-H460 lung; 44.4% in the assay with HOP-92 NSCLC; 39.6% with NCI-H522 lung. Further, the growth with A549/ATCC NSCLC is 68.9%; in the assay with 786-0 renal it was 72.2%; with COLO 205 colon, 78.4%; in the assay with DU-145 prostate, 58.1%; in the assay on K-562 leukemia, 17.5%; in the assay with MALME-3M melanoma, 66%. The growth is 63% in the assay with MDA-MB-231 breast; 73.7% in the assay with RXF 393 renal; 60.5% in the assay on SF-268 CNS; 127% with SF-295 CNS; 82.4% with SF-539 CNS; 95.5% in the assay on UACC-257 melanoma. In addition, the growth in the assay with M14 melanoma was 65%.
